This note sets out measurements from PubChem BioAssay (NCI).

Experiment in all cases: NCI-60 one-dose screen, 48 h (100 = growth as untreated, 0 = no growth, -100 = all killed)
Common to all, as to conditions: 10 µM unless noted

The subject of assay [1] is HCT-15 colon.
Assay [2] deals with HT29 colon.
Assay [3] deals with SNB-75 CNS.
The subject of assay [4] is SNB-19 CNS.
The test system of assay [5] is U251 CNS.
Assay [6] relates to PC-3 prostate.
In assay [7] the test system is SK-MEL-5 melanoma.
Assay [8] has as its system UACC-62 melanoma.
Assay [9] relates to LOX IMVI melanoma.
Assay [10] has as its system SK-MEL-28 melanoma.

This is part of a sample that, as a whole, favours compounds with a hit. Of some 83,000 tested, about 20% had one in any assay.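 Treatment: one concentration, 48 hours, 96-well format. Scoring: percent growth, with anything below 10 considered active.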 A number with no mark means an inactive call. The source made the active and inactive calls.

`CC1(C)CN1P(=O)(N1CC1(C)C)N1CC1(C)C` (stereo not given): the growth in assay [1] was 112%; in assay [2] it was 120%; in assay [3], 72.7%; in assay [4] it was 105%; in assay [5] it was 98.2%; in assay [6], 99.1%. Moreover, the growth is 117% in assay [7], 98% in [8], 103% in assay [9] and 99.5% in assay [10].
Take `O=C(O)c1ccc([S-])cc1.[Au+].c1ccc(CN2[CH-]N(Cc3ccccc3)C(c3ccccc3)=C2c2ccccc2)cc1`: the growth in [1] is -89.3% (active); in assay [2], -24.7% (active); in assay [3], -9.88% (active); in assay [4] it was -66.8% (active); in assay [5], -82.5% (active); in assay [6] it was -25.6% (active). Also, the growth in assay [7] is -92.9% (active); in assay [8] it was -51.6% (active); in assay [9] it was -78.9% (active); in [10], -20.2% (active).
`CNCc1cccnc1`: the growth is 108% in assay [1]; 85.7% in [2]; 104% in [3]; 115% in [4]; 99.6% in assay [5]; 89% in assay [6]. The growth in assay [7] is 106%; in assay [8], 108%; in [9], 98.2%; in assay [10], 120%.
As to `NC(=Nc1ccccc1)N[N+](=O)[O-]`, the growth in [1] was 105%; in [2] it was 100%; in [3] it was 87.5%; in assay [4], 96.9%; in assay [5], 111%; in assay [6], 94.2%. The growth in assay [7] is 103%; in assay [8], 94%; in [9] it was 103%; in assay [10] it was 105%.
As for `COC(=O)[C@@H](C)C[C@H](Cc1ccc(F)cc1)NC(=O)c1csc([C@@H](C[C@H](C(C)C)N(C)C(=O)[C@@H](NC(=O)[C@H]2CCCCN2C)C2CC2)OC(C)=O)n1`, the growth is 12.4% in assay [1]; 0.34% (active) in assay [2]; 54.3% in assay [3]; 36.5% in [4]; 5.77% (active) in assay [5]; 28.7% in assay [6]. Moreover, the growth in assay [7] is -20.7% (active); in assay [8], 43.3%; in assay [9], 23.9%; in [10], 59%.
As to `CCn1cnc2c(Nc3cccc(Cl)c3)nc(N[C@@H]3CCCC[C@@H]3N)nc21`, the growth was 6.27% (active) in assay [1]; -4.11% (active) in assay [2]; -5.9% (active) in assay [3]; 7.42% (active) in [4]; 6.89% (active) in [5]; 4.71% (active) in assay [6]. In addition, the growth was -26.5% (active) in assay [7], 10.2% in assay [8], -8.41% (active) in assay [9] and 22.8% in assay [10].
As to `Cc1cccc(N2CCN(C(C)C#N)CC2)c1` (stereo not given), the growth was 106% in assay [1]; 105% in assay [2]; 106% in [3]; 115% in assay [4]; 103% in assay [5]; 102% in assay [6]. In addition, the growth in assay [7] was 105%; in [8] it was 111%; in [9], 94.7%; in assay [10], 114%.
In the case of `Oc1c(CCl)cc(Cl)cc1CCl`, the growth in [1] was 109%; in assay [2], 104%; in [3], 95.8%; in [4], 107%; in assay [5] it was 110%; in assay [6], 93.9%. Moreover, the growth in assay [7] is 104%; in assay [8], 116%; in assay [9], 93.8%; in assay [10], 126%.
Take `Cc1ccc(C(=O)NCCCOc2ccc(N3C(N)=NC(N)=NC3(C)C)cc2Cl)cc1S(=O)(=O)F`: the growth in assay [1] was 102%; in assay [2] it was 59.4%; in assay [3], 87.6%; in assay [4] it was 72.2%; in assay [5], 37.6%; in [6] it was 28.5%. Further, the growth in assay [7] was 32.9%; in assay [8] it was 30.1%; in [9] it was 26.7%; in assay [10], 104%.
Take `C=CCn1cc(C=C2C(=O)N(C)C(=O)N(C)C2=O)c2ccccc21`: the growth in [1] was 106%; in assay [2], 104%; in assay [3] it was 78.7%; in assay [4], 96.2%; in assay [5], 98.2%; in assay [6], 89.4%. Also, the growth was 94.9% in assay [7], 93.8% in assay [8], 94.8% in assay [9] and 97.9% in assay [10].
Regarding `CCOP(=O)(Cc1ccc(C#N)cc1)OCC`, the growth in assay [1] is 108%; in assay [2], 92.2%; in assay [3], 106%; in [4], 97.3%; in assay [5] it was 95.6%; in assay [6], 84.7%. Moreover, the growth was 104% in assay [7], 94.1% in assay [8], 98.3% in [9] and 107% in assay [10].
`CC[C@H](C)[C@H](NC(=O)N[C@@H](C)c1ccccc1)C(=O)N(C)[C@H](C[C@@H](OC(C)=O)c1nc(C(=O)N[C@@H](Cc2ccccc2)C[C@H](C)C(=O)OC)cs1)C(C)C`: the growth in assay [1] was 12.3%; in [2] it was -24.4% (active); in assay [3], -0.0971% (active); in assay [4] it was 56.7%; in assay [5], 13.1%; in assay [6], 22.6%. Moreover, the growth in assay [7] was -33.7% (active); in [8], 11.4%; in [9] it was 18%; in assay [10], 44.6%.
On to `ClCCN(CCCl)c1ccc(/C=N\N=C\c2ccc(N(CCCl)CCCl)cc2)cc1`, for which the growth in [1] was 37.3%; in assay [2], 39.3%; in assay [3] it was 72.1%; in [4], 69.2%; in [5] it was 47.4%; in assay [6], 34.3%. Besides, the growth in assay [7] was 49.7%; in assay [8], 24.5%; in assay [9], 10.7%; in assay [10] it was 61.3%.
